Measurements as given in paper PMC4336329 (PLoS ONE, 2015).
About 14,000 (4.5%) of roughly 310,000 compounds showed an effect of 50% or more. The effect is printed as a negative number. This excerpt belongs to a sample that is enriched for strong results.

target: human ether-à-go-go-related gene (hERG) potassium channel (human, UniProt Q12809); test: primary screen, population patch clamp on CHO cells stably expressing hERG; higher = less effect of the substance
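Note: peak tail current of the secondary pulse compared with the same well before compound.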

Chain of human ether-à-go-go-related gene (hERG) potassium channel (Q12809 whole entry, looked up): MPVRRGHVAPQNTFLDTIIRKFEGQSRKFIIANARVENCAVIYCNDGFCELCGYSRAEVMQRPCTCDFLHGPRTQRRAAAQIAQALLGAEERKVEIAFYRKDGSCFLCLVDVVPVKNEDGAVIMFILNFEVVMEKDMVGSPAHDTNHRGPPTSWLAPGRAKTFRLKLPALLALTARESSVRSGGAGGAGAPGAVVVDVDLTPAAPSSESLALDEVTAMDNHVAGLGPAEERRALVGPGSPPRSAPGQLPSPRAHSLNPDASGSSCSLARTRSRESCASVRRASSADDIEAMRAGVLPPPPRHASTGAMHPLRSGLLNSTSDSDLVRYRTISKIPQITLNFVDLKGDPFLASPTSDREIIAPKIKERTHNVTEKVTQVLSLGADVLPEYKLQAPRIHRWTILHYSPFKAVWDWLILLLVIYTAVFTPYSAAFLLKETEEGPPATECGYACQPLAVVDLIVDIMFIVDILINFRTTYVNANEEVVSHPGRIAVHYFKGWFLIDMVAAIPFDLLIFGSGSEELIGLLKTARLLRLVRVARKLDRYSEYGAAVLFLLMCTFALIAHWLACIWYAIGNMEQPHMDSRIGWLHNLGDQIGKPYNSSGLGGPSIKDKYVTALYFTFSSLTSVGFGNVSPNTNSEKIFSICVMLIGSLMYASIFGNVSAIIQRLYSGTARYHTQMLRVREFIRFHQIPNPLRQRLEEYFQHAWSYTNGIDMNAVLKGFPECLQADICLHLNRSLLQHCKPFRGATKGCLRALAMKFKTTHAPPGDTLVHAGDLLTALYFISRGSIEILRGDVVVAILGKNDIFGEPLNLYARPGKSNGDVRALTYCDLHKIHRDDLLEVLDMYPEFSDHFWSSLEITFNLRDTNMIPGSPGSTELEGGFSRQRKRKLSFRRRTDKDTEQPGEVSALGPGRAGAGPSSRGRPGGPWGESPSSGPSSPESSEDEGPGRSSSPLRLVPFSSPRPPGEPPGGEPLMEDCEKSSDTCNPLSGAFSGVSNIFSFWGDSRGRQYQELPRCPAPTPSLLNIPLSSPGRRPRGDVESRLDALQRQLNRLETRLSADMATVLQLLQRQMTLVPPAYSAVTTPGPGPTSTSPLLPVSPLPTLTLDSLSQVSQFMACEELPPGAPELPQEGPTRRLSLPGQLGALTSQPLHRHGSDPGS

SMILES	hERG current change (%, negative = inhibition) at 10uM
Cc1ncc(S(=O)(=O)C(C)(C)C)c(N)n1	2.37%
O=C(Nc1cccc(C(=O)O)c1)/C(=C/c1ccc([N+](=O)[O-])cc1)NC(=O)c1ccccc1	-5.36%
O=C(Nc1ccc(F)c(F)c1)c1cccnc1	0.898%
CCCCn1c(O)c(C=NC2CCCCC2N)c(=O)[nH]c1=O (stereo not drawn)	5.96%
COC(=O)c1nc2n(n1)C(c1ccc([N+](=O)[O-])cc1)C(C(=O)Nc1ccc(Cl)cc1)=C(C)N2 (stereo not drawn)	13.5%
CN1CCSc2ccc(C(=O)NCc3cccc(Br)c3)cc21	0.343%
O=C(CSc1nc2nccnc2c(=O)n1Cc1cccs1)Nc1ccccc1F	-69.1%
O=C(CCc1ccccc1)NNC(=O)c1ccco1	5.99%
Cc1cc(NC(=O)CSc2ccc3nnc(CCNS(=O)(=O)c4ccccc4)n3n2)no1	15.6%
O=C(c1ccc2c(c1)ncn2C1CCCCCC1)N1CCC2(CC1)OCCO2	-2.37%
O=C(OCC(O)CN1CCCCC1)C12CC3CC(CC(C3)C1)C2 (stereo not drawn)	-16.3%
COc1ccc(N(CC(O)Cn2nnc3ccccc32)S(=O)(=O)c2ccc(C)cc2)cc1 (stereo not drawn)	-64.6%
Cc1ccc(-c2nn3c(C)nnc3s2)cc1NCc1c(F)cccc1Cl	2.39%
CCCNC(=O)N1[C@H]2CC[C@@H]1C(C(=O)OC)=C(c1ccc(F)cc1OCc1ccccc1)C2	-23.3%
Cc1ccc(-n2nc3c(=O)n(CCCC(=O)N4CCC(C)CC4)nc(C)c3c2C)cc1	-30.1%
COC(=O)COc1coc(CN2CCN(c3cccc(Cl)c3)CC2)cc1=O	-11.4%
Br.CCc1ccc(OCC(=O)NN2Cc3ccccc3C2=N)cc1	-38.8%
CCCCN(CCCNC(=O)c1c(C)cc(=O)oc1C)c1ccccc1	-64.4%
CC(C)(C)NC(=O)c1ccc2c3c(cccc13)CC2	-51.4%
C/C(=N\NC(=O)CN1CCCCC1)c1cccc([N+](=O)[O-])c1	-25.9%
CCCNC(=O)C(=O)N/N=C/c1ccc(OCc2ccccc2)cc1	26.9%
COc1ccc(S(=O)(=O)NCC2CCCN(Cc3ccccc3Cl)C2)cc1 (stereo not drawn)	-37.9%
CC(=O)Nc1cc(C(=O)NCc2ccco2)ccc1Sc1ccc(F)cc1	-40.8%
Cc1cc(OCC(=O)NCc2ccncc2)c2c3c(c(=O)oc2c1)CCC3	-10.3%
CCCCOC(=O)Cn1c(=O)c2c(nc3n2CCCCN3c2ccc(C)cc2)n(C)c1=O	-52.8%
CCN(CC)C(=O)CSc1nc2c(sc(=S)n2Cc2ccco2)c(=O)n1-c1ccccc1	-29.4%
CC1(C)N=C2C(=[N+]1[O-])CCC/C2=N\O	11.6%

SMILES	hERG current change (%, negative = inhibition) at 10uM
COc1ccc(OCC(=O)Nc2nnc(C)s2)cc1	9.71%
CCCCN(CCCC)CCNC(=O)CN1C(=O)COc2ccc(S(=O)(=O)N3CCOCC3)cc21	-42.3%
CN(C)CCNc1ccc(-c2nn(C)c(=O)c3ccccc23)cc1[N+](=O)[O-]	-1.47%
O=C(CN1C(=O)NC2(CCCC2)C1=O)OCc1cc(=O)n2cc(Br)ccc2n1	0.0178%
CCN1CCCC1CNCc1cccc(OC)c1OCc1ccc(F)cc1.Cl (stereo not drawn)	-69.5%
Cc1ccc(NC(=O)COC(=O)c2ccc(F)cc2Cl)c(Br)c1	14.1%
COc1ccc(C(CC(=O)Nc2ccc(F)cc2)c2ccccc2)cc1 (stereo not drawn)	9.13%
O=C(CSc1nc2ccccc2c(=O)n1CCCO)NC1CC1	-13.4%
Cc1[nH]n(-c2ccc([N+](=O)[O-])cc2)c(=O)c1C=NCCc1c[nH]c2ccccc12	13.2%
Cl.OCCNCc1cc(Br)ccc1OCc1ccc(F)cc1	-49.7%
COC(=O)CSc1nnc(COc2cccc3ccccc23)o1	13.6%
CNC[C@H](NC[C@@H](NCCCc1ccccc1)c1ccccc1)[C@H](C)O	11.7%
CC(=O)/C(C[N+]1(C)CCCCC1)=N\O.[I-]	16.4%
COCCn1nnnc1CN1CCN2CCCC2C1.Cl (stereo not drawn)	3.16%
COc1ccc(OCC(=O)N2CCN(c3cccc(C(F)(F)F)c3)CC2)cc1	-42.6%
CCCCOc1ccc(C2=CSC3=NCCN23)cc1[N+](=O)[O-]	-71%
O=C(N/C(=C\c1ccccc1)C(=O)N1CCOCC1)c1ccco1	17.1%
c1ccc(Cn2nnnc2C(c2cccnc2)N2CCN(C3CCCCC3)CC2)cc1 (stereo not drawn)	-24.9%
COc1cc(OC)nc(NC2OC(=O)c3ccccc32)n1 (stereo not drawn)	0.248%
O=C(c1ccc(N2CCCCC2)c([N+](=O)[O-])c1)N1CCOCC1	-22.6%
CC(Nc1ncnc2ccccc12)c1ccccc1 (stereo not drawn)	5.95%
Cc1ccc(SCC(=O)Nc2ccc(N3CCN(C)CC3)c(F)c2)c(C)c1	-72%
CCOc1ccccc1NC(=O)C(NCC1(N2CCCCC2)CCCCC1)c1ccccc1.O=C(O)C(=O)O (stereo not drawn)	-70.9%
CCc1ccc(N2CCN(CCNC(=O)Nc3ccc(OC)cc3)CC2)cc1	-29.9%
CC(NC(=O)COc1ccc(S(=O)(=O)N2CCOCC2)cc1)c1ccccc1 (stereo not drawn)	-4.63%
CCCc1cc(=O)oc2cc(C)cc(OCC(=O)NCCN3CCOCC3)c12	6.05%
c1ccc(-c2nc3ccccc3s2)nc1	4.67%
